Assay outcomes: PubChem, several laboratories
CYP2C9 act – CYP2C9 (human) activation. P11712. recombinant CYP2C9, luciferin-H conversion, luminescence; hits give high values; factor 1 = untreated enzyme, 0 = blocked. activation factor at 5 µM. AID 1024. 1.4% of 96,000 active;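 active = activation factor of 2 or more for CYP2C9 at a 5 µM dose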;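 note: 0 = sulfaphenazole-blocked wells and 1 = vehicle-only wells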
Target sequence (P11712 whole entry, looked up): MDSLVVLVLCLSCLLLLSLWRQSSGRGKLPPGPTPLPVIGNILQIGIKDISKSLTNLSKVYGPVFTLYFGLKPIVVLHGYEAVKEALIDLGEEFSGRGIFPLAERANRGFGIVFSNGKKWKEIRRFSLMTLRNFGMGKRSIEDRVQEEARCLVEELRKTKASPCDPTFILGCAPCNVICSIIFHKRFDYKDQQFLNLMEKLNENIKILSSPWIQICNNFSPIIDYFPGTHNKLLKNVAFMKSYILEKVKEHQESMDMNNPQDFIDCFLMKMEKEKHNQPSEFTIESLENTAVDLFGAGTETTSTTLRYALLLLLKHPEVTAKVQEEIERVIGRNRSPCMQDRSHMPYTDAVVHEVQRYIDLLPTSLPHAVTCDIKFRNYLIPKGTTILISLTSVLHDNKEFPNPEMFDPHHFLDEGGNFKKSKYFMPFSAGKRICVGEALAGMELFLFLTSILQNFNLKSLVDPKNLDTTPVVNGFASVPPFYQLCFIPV
Measles CPE – protection of cells from measles virus | Measles virus-infected cells, CPE protection, absorbance | protection (pct of control), % at 4 µM | 1.5% of 140,000 active | AID 841; in the data active = protection mostly above about 24%, no sharp cut-off; inactive = mostly below about 26%
CYP2C9 inh – human CYP2C9 inhibition | P11712 | CYP2C9 Supersomes, luciferin-H conversion, luminescence | inhibition, % at 5 µM | 20% of 96,000 active | AID 777;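 active = blocking of liver enzyme CYP2C9 beyond about 50% at 5 µM, limit read from the data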
CYP2C19 inh – inhibitors of human CYP2C19 | CYP2C19 Supersomes, luciferin-H EGE luminescence, 30 min | AID 778 | inhibition, % at 5 µM | 21% of 96,000 active | P33261;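 active = CYP2C19 inhibition above a set limit at 5 µM in the primary screen, cut at about 50% in these data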;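 note: plate controls were negative control wells for no effect and 2.5 mM tranylcypromine positive control for full effect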
CYP2C19 activ – activators of human cytochrome P450 2C19 | P33261 | recombinant CYP2C19, luciferin-H EGE luminescence; hits give high values; 0 = fully inhibited enzyme, 1 = untreated enzyme | activation factor at 5 µM | 96,000 tested, under 10 active;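 active = activation factor of at least 2 at 5 µM in the primary screen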;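 note: 0 = wells with 2.5 mM tranylcypromine and 1 = vehicle-only wells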
Active calls of the source: *; nt = no result given. Only some compounds are listed: those with a hit (about 22% of all), similar ones and a draw of the others.

SMILES	CYP2C9 act	Measles CPE	CYP2C9 inh	CYP2C19 inh	CYP2C19 activ
CCOc1cc2c3c(c1)C1(Nc4ccccc4S1)C(=O)N3C(C)(C)CC2C (configuration not stated)	0	8	100*	88*	0.1
CC1CCCC(C)N1C(=O)CSc1nc2ccccc2s1 (configuration not stated)	0.4	8	61*	86*	0.1
CC(=O)c1c(C)nn(C(=O)N2CCOCC2)c1C	1	nt	-2	-4	1
O=C(CCCSc1nnnn1-c1cccc2ccccc12)c1ccc(F)cc1	2.4*	12	-142	20	0.8
COc1ccccc1C(=O)Nc1ncc2c(n1)CC(c1ccco1)CC2=O (configuration not stated)	0.7	16	29	56*	0.4
CC(C)C(=O)Nc1ccc(-c2csc(-c3ccccc3)n2)cc1	1.2	4	-21	-4	1
C=CCN=c1sc(C(=O)OC)cc(=O)n1CC=C	0.8	1	18	52*	0.5
c1ccc(CSc2nnnn2-c2cccc3ccccc23)nc1	2.3*	9	-135	44	0.6
COc1ccc(NS(=O)(=O)c2ccc(OC)c(N(C)S(=O)(=O)c3ccc(Cl)cc3)c2)cc1	0.4	4	61*	33	0.7
O=C(Nc1cccc(Cl)c1)Nc1nnc(CSCCOc2ccc(Cl)cc2)s1	nt	3	nt	nt	nt
CCN(c1cccc(C)c1)S(=O)(=O)c1cnc[nH]1	0	10	98*	97*	0
Cc1nc(-c2ccc(O)c(O)c2)cs1	1.1	15	-9	0	1
CC1CC(=O)N(c2ccc(NCc3ccccc3Cl)c([N+](=O)[O-])c2)C1=O (configuration not stated)	nt	5	nt	nt	nt
Cc1ccc(-c2nc(NCCN3CCOCC3)c3ccccc3n2)cc1	0.3	6	72*	59*	0.4
CCOC(=O)CC(NC(=O)c1ccco1)c1ccccc1Cl (configuration not stated)	0.8	18	19	33	0.7
Nc1nc(Br)c2c(F)cccc2c1-c1ccc(F)cc1	0.7	5	29	17	0.8
O=C(Nc1ccc(N2CCN(C(=O)c3ccco3)CC2)c(Cl)c1)c1c(F)c(F)c(F)c(F)c1F	0.3	4	73*	68*	0.3
COC(=O)c1ccc(=O)n(Cc2ccco2)c1	nt	20	nt	nt	nt
COc1ccccc1Oc1c(C)oc2c(CN(C)C)c(O)ccc2c1=O	nt	15	nt	nt	nt
CCOC(=O)C(Cc1ccccc1)NC(=O)CCc1c(C)nc2nc(C)nn2c1C (configuration not stated)	1.1	28	-11	-1	1
Cc1cccc(NC(=O)Cc2cccs2)n1	1	19	-4	12	0.9
CCOC(=O)C1=C(C)NC2=C(C(=O)CCC2)C1c1ccsc1 (configuration not stated)	0.6	5	39	53*	0.5
CC(C)OC(=O)C1=C2SCC(=O)N2C(N)=C(C#N)C1	0.9	31	6	76*	0.2
COc1ccc(-c2n[nH]c(=S)n2CC(C)C)cc1	0.4	4	56*	78*	0.2
COc1ccc(-c2nc(-c3ccccc3OC)no2)cc1OC	1.5	5	-52	61*	0.4
SMILES	CYP2C9 act	Measles CPE	CYP2C9 inh	CYP2C19 inh	CYP2C19 activ
CC(C)CC(=O)Nc1cccc(-c2nc3ccccc3o2)c1	0.3	7	74*	29	0.7
Cc1ccc(C2CC(=O)Nc3cc4c(cc32)OCCO4)s1 (configuration not stated)	0.7	5	35	9	0.9
CC(=O)c1ccc(OC(C)C)c(CSc2nc(O)cc(=O)[nH]2)c1	0.4	4	59*	-8	1.1
COc1ccc2nc(SCC(=O)Nc3ccc4c(c3)OCCO4)[nH]c2c1	0.2	16	81*	36	0.6
NNC(=O)c1cc(Br)cs1	nt	5	nt	nt	nt
C=CCSc1nnc(-c2ccccc2N=Cc2c(C)[nH]n(-c3ccccc3)c2=O)c(=O)[nH]1	0	17	99*	48	0.5
CC(=O)c1c(C)[nH]c(C(=O)CSc2nnc3ccccn23)c1C	nt	3	nt	nt	nt
COC(=O)C1=C(C)N(c2ccc(OC)c(OC)c2)C(=O)C1	0.3	25	74*	18	0.8
COc1ccc(CNC(=O)c2ccc(NC(=O)C3CCCO3)cc2)cc1 (configuration not stated)	0.9	3	6	-1	1
CCC(C)NC(=O)c1c(F)c(F)c(F)c(F)c1F (configuration not stated)	nt	2	nt	nt	nt
O=C(c1ccccc1S(=O)(=O)NCc1ccccc1)N1CCCCC1	0.5	6	48	89*	0.1
CCN=C(NCC)SC1CC(=O)N(c2cccc(OC)c2)C1=O (configuration not stated)	2.1*	8	-110	79*	0.2
FC(F)Oc1ccc(/C=N/c2c(-c3ccc(OC(F)F)cc3)nc3n2CCS3)cc1	nt	3	nt	nt	nt
COc1ccc(CNC(=O)C2CC(=O)N(c3ccc(OCC(=O)N4CCCCC4)cc3)C2)cc1 (configuration not stated)	0.5	2	47	32	0.7
O=C(Nc1ccon1)c1cc2ccccc2oc1=O	1	7	4	-11	1.1
COC(=O)CN1C(=O)C(O)(CC(=O)c2ccc(C)o2)c2ccccc21 (configuration not stated)	1	18	-4	-6	1.1
CC(=O)c1ccc(OCC(O)CN(C)Cc2cccs2)cc1 (configuration not stated)	1	8	-2	19	0.8
COc1ccc(NC(=O)O/N=C2/CCCc3ccc(OC)cc32)cc1	0.4	6	62*	34	0.7
CSc1cccc(NC(=O)C(C)Sc2ccc(C)cc2)c1 (configuration not stated)	0.3	3	67*	70*	0.3
COc1ccc(/C=N/NC(=O)C(C)n2cnc3ccccc3c2=O)cc1 (configuration not stated)	nt	21	nt	nt	nt
COc1ccc(SCC(=O)c2cc(C)c(OC(=S)N(C)C)c(C)c2)cc1	0.6	32	45	87*	0.1
O=C1c2cccnc2C(=O)N1Cc1ccc2c(c1)OCO2	1.1	2	-8	8	0.9
CC(C)OP(=O)(OC(C)C)C(NC(=O)c1ccc(Br)cc1)c1ccccc1 (configuration not stated)	0.6	1	41	50	0.5
COCCN(C(=O)C(C)C)c1nnc(-c2cccc(C)c2)s1	0.4	26	61*	49	0.5
O=C(NC1CCCCC1)c1ccccc1NC(=O)C1CC(=O)N(c2ccc(Cl)cc2)C1 (configuration not stated)	nt	2	nt	nt	nt
CCOC(=O)c1cc2cc(CC(=O)c3ccc(OCC)cc3O)ccc2o1	0.5	19	54*	69*	0.3
C=CCOC(=O)CCC(=O)Nc1cccc2ccccc12	0.9	17	13	80*	0.2
Cc1cc(Cl)c(OCCCNCc2ccccc2)c(Br)c1	1	8	-4	57*	0.4
